# Laboratory results as given in the supplement of paper PMC10077471.
# Whole data set: some 1,900 compounds, median “excess over highest single agent (ExcessHSA) synergy score, 6x6 matrix” near -83, cut for the lowest 2% near -370. The full list was thinned out, with the lowest values kept by preference.
# Tested on: NCI-H446
# Experiment: excess over highest single agent (ExcessHSA) synergy score, 6x6 matrix; higher = less synergy (more negative = stronger synergy)
# Conditions: 72 h; CellTiter-Glo viability
row,SMILES,excess over highest single agent
1,Cc1ccc(C(=O)Nc2cccc(C(F)(F)F)c2)cc1-c1ccc2nc(NCCN3CCOCC3)ncc2c1 + Cc1sc2c(c1C)C(c1ccc(Cl)cc1)=N[C@@H](CC(=O)OC(C)(C)C)c1nnc(C)n1-2 [NCGC00250412-19],-140
2,CCS(=O)(=O)c1cccc(-c2cc(C(=O)NC3CCN(C)CC3)c(C)c3[nH]c4ncc(C)cc4c23)c1 + Cc1sc2c(c1C)C(c1ccc(Cl)cc1)=N[C@@H](CC(=O)OC(C)(C)C)c1nnc(C)n1-2 [NCGC00250412-19],-197
3,O=C(O)c1nc(=O)[nH]c(=O)[nH]1 + Cc1sc2c(c1C)C(c1ccc(Cl)cc1)=N[C@@H](CC(=O)OC(C)(C)C)c1nnc(C)n1-2 [NCGC00250412-19],-48.1
4,C=CC[C@@H]1/C=C(\C)C[C@H](C)C[C@H](OC)[C@H]2O[C@@](O)(C(=O)C(=O)N3CCCC[C@H]3C(=O)O[C@H](/C(C)=C/[C@@H]3CC[C@@H](O)[C@H](OC)C3)[C@H](C)[C@@H](O)CC1=O)[C@H](C)C[C@@H]2OC + Cc1sc2c(c1C)C(c1ccc(Cl)cc1)=N[C@@H](CC(=O)OC(C)(C)C)c1nnc(C)n1-2 [NCGC00250412-19],-143
5,c1cncc(CN2CCC(n3ncc4c(N5CCOCC5)nc(-c5ccc6[nH]ccc6c5)nc43)CC2)c1 + Cc1sc2c(c1C)C(c1ccc(Cl)cc1)=N[C@@H](CC(=O)OC(C)(C)C)c1nnc(C)n1-2 [NCGC00250412-19],-140
6,CCn1c(-c2nonc2N)nc2cncc(CNC3CCNCC3)c21 + Cc1sc2c(c1C)C(c1ccc(Cl)cc1)=N[C@@H](CC(=O)OC(C)(C)C)c1nnc(C)n1-2 [NCGC00250412-19],51.1
7,Cc1ccccc1-n1c(Cn2nc(-c3cccc(O)c3)c3c(N)ncnc32)nc2cccc(C)c2c1=O + Cc1sc2c(c1C)C(c1ccc(Cl)cc1)=N[C@@H](CC(=O)OC(C)(C)C)c1nnc(C)n1-2 [NCGC00250412-19],-224
8,CO[C@H]1C[C@@H]2CC[C@@H](C)[C@@](O)(O2)C(=O)C(=O)N2CCCC[C@H]2C(=O)O[C@H]([C@H](C)C[C@@H]2CC[C@@H](O)[C@H](OC)C2)CC(=O)[C@H](C)/C=C(\C)[C@@H](O)[C@@H](OC)C(=O)[C@H](C)C[C@H](C)/C=C/C=C/C=C/1C + Cc1sc2c(c1C)C(c1ccc(Cl)cc1)=N[C@@H](CC(=O)OC(C)(C)C)c1nnc(C)n1-2 [NCGC00250412-19],-737
9,Cc1cnc(CNC(=O)c2c(=O)c3ccc(N4CCCN(C)CC4)nc3n3c2sc2ccccc23)cn1 + Cc1sc2c(c1C)C(c1ccc(Cl)cc1)=N[C@@H](CC(=O)OC(C)(C)C)c1nnc(C)n1-2 [NCGC00250412-19],-259
10,CO[C@H]1C[C@@H]2CC[C@@H](C)[C@@](O)(O2)C(=O)C(=O)N2CCCC[C@H]2C(=O)O[C@H]([C@H](C)C[C@@H]2CC[C@@H](OC(=O)C(C)(CO)CO)[C@H](OC)C2)CC(=O)[C@H](C)/C=C(\C)[C@@H](O)[C@@H](OC)C(=O)[C@H](C)C[C@H](C)/C=C/C=C/C=C/1C + Cc1sc2c(c1C)C(c1ccc(Cl)cc1)=N[C@@H](CC(=O)OC(C)(C)C)c1nnc(C)n1-2 [NCGC00250412-19],-419
11,Cc1cn2cc(C(=O)N(C)CCO)cc(N[C@@H]3CCOc4cccc(C)c43)c2n1 + Cc1sc2c(c1C)C(c1ccc(Cl)cc1)=N[C@@H](CC(=O)OC(C)(C)C)c1nnc(C)n1-2 [NCGC00250412-19],64.1
12,CNC(=O)N1N=C(c2ccc(N)cc2)c2cc3c(cc2CC1C)OCO3 (stereo not drawn) + Cc1sc2c(c1C)C(c1ccc(Cl)cc1)=N[C@@H](CC(=O)OC(C)(C)C)c1nnc(C)n1-2 [NCGC00250412-19],-19.1
13,O=C(O)[C@]1(Cc2cccc(Nc3nccs3)n2)CC[C@@H](Oc2cccc(Cl)c2F)CC1 + Cc1sc2c(c1C)C(c1ccc(Cl)cc1)=N[C@@H](CC(=O)OC(C)(C)C)c1nnc(C)n1-2 [NCGC00250412-19],-273
14,O=C(O)C(=O)Nc1cccc(-c2nnn[nH]2)c1 + Cc1sc2c(c1C)C(c1ccc(Cl)cc1)=N[C@@H](CC(=O)OC(C)(C)C)c1nnc(C)n1-2 [NCGC00250412-19],42.8
15,O=C(CCCCCCC(=O)Nc1cccnc1)NO + Cc1sc2c(c1C)C(c1ccc(Cl)cc1)=N[C@@H](CC(=O)OC(C)(C)C)c1nnc(C)n1-2 [NCGC00250412-19],-276
16,CO[C@H]1C[C@@H]2CC[C@@H](C)[C@@](O)(O2)C(=O)C(=O)N2CCCC[C@H]2C(=O)O[C@H]([C@H](C)C[C@@H]2CC[C@@H](OCCO)[C@H](OC)C2)CC(=O)[C@H](C)/C=C(\C)[C@@H](O)[C@@H](OC)C(=O)[C@H](C)C[C@H](C)/C=C/C=C/C=C/1C + Cc1sc2c(c1C)C(c1ccc(Cl)cc1)=N[C@@H](CC(=O)OC(C)(C)C)c1nnc(C)n1-2 [NCGC00250412-19],-598
17,C#CCN(C)CC1=Cc2ccccc2Oc2ccccc21 + Cc1sc2c(c1C)C(c1ccc(Cl)cc1)=N[C@@H](CC(=O)OC(C)(C)C)c1nnc(C)n1-2 [NCGC00250412-19],-204
18,Nc1ncnc2c1c(-c1cccc(OCc3ccccc3)c1)cn2C1CC(CN2CCC2)C1 (stereo not drawn) + Cc1sc2c(c1C)C(c1ccc(Cl)cc1)=N[C@@H](CC(=O)OC(C)(C)C)c1nnc(C)n1-2 [NCGC00250412-19],-56.6
19,CO[C@H]1C[C@@H]2CC[C@@H](C)[C@@](O)(O2)C(=O)C(=O)N2CCCC[C@H]2C(=O)O[C@H]([C@H](C)C[C@@H]2CC[C@@H](OP(C)(C)=O)[C@H](OC)C2)CC(=O)[C@H](C)/C=C(\C)[C@@H](O)[C@@H](OC)C(=O)[C@H](C)C[C@H](C)/C=C/C=C/C=C/1C + Cc1sc2c(c1C)C(c1ccc(Cl)cc1)=N[C@@H](CC(=O)OC(C)(C)C)c1nnc(C)n1-2 [NCGC00250412-19],-543
20,Nc1ccc(C(=O)Nc2cccc(-c3nc(N4CCOCC4)c4oc5ncccc5c4n3)c2)cn1 + Cc1sc2c(c1C)C(c1ccc(Cl)cc1)=N[C@@H](CC(=O)OC(C)(C)C)c1nnc(C)n1-2 [NCGC00250412-19],98.4
21,COc1ncc(-c2ccc3nccc(-c4ccnnc4)c3c2)cc1NS(=O)(=O)c1ccc(F)cc1F + Cc1sc2c(c1C)C(c1ccc(Cl)cc1)=N[C@@H](CC(=O)OC(C)(C)C)c1nnc(C)n1-2 [NCGC00250412-19],-259
22,Oc1cccc(-c2nc(N3CCOCC3)c3oc4ncccc4c3n2)c1 + Cc1sc2c(c1C)C(c1ccc(Cl)cc1)=N[C@@H](CC(=O)OC(C)(C)C)c1nnc(C)n1-2 [NCGC00250412-19],-410
23,CC[C@@H]1/C=C(\C)C[C@H](C)C[C@H](OC)[C@H]2O[C@@](O)(C(=O)C(=O)N3CCCC[C@H]3C(=O)O[C@H](/C(C)=C/[C@@H]3CC[C@H](Cl)[C@H](OC)C3)[C@H](C)[C@@H](O)CC1=O)[C@H](C)C[C@@H]2OC + Cc1sc2c(c1C)C(c1ccc(Cl)cc1)=N[C@@H](CC(=O)OC(C)(C)C)c1nnc(C)n1-2 [NCGC00250412-19],-132
